This is an account of results in PubChem BioAssay AID686978 (National Center for Advancing Translational Sciences (NCATS), 2013).

SMILES strings stand for the structures. Screen size: about 420,000 compounds; about 64,000 (15%) were called active. About 27% were inconclusive and are not listed. Calls come from the whole dose curve; as a rule, active = well fitted inhibition curve with a large enough effect; inconclusive = small, poorly fitted or top-dose-only effect; inactive = flat fitted curve, though single readings scatter. Only a sample is shown. Entries that show only a call come without a potency.
Potency is the fitted concentration of half-maximal effect.

The experiment in a line: qHTS for Inhibitors of human tyrosyl-DNA phosphodiesterase 1 (TDP1): qHTS in cells in absence of CPT. Note: nearly all actives have a fitted effect of over 55% in size. Particulars: DT40 Tdp1-/- hTDP1 cells, no CPT, ATP luminescence, 48 h; activity change, negative = growth inhibition: at 46.2 µM (top of the series). The procedure, abridged:
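DT40 Tdp1-/-;hTDP1 cells, no CPT (DMSO vehicle only), 400 cells/well; compounds pin-transferred; ≥48 hr, 37 °C; CellTiter-Glo 30 min RT dark, luminescence read.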
Consider `O=C(NC1CCCCC1)C1CCC(CNS(=O)(=O)c2ccccc2)CC1` (configuration not stated), for which the Potency result is “inactive”.

Turning to `CN1CCNC(=O)C1CC(=O)NCCC1=CCCCC1` (configuration not stated), the Potency entry is “inactive”. The value for `Cc1nc2ccccn2c(=O)c1NC(=O)c1cccs1` was “inactive”. To `O=C(NCCN1CCOCC1)[C@H](Cc1ccccc1)N1C(=O)c2ccccc2C1=O` belongs “inactive”.

As for `CCOC(=O)C1=C(c2ccccc2)NC(=O)NC1c1cc(OC)c(OC)cc1OC` (configuration not stated), the Potency result is “inactive”. As to `CC1(C(=O)OCC(=O)Nc2ncc(Cl)cc2Cl)CC1(Cl)Cl` (configuration not stated), the Potency result is “inactive”. Take `COc1ccc(OC)c(NC(=O)C2CCN(S(=O)(=O)c3ccc(C)cc3)CC2)c1`: the Potency entry is “inactive”. As to `Cc1ccc(SCC(=O)NC(=O)NCc2ccco2)c(C)c1`, the Potency entry was “inactive”. To `COc1ccc(CCC(=O)c2c(O)cc(OC3OC(CO)C(O)C(O)C3O[C@@H]3OC(C)C(O)C(O)C3O)cc2O)cc1O` (some centres not stated) belongs “inactive”; to `COCc1c(C(=O)OCc2c(C)noc2C)oc2ccccc12`, “inactive”. With `CCOCc1nnc(NC(=O)CCC2CCCCC2)s1`, the Potency entry was “inactive”. To `Cn1nnnc1SCc1cc(=O)[nH]c2ccccc12` belongs “inactive”; to `OCc1nc(CO)n(Cc2ccccc2)n1`, “inactive”; to `CC(=O)Nc1ccc(NC(=O)CSc2nnnn2-c2ccccc2F)cc1`, “inactive”. Take `C/C(=N/NC(=O)c1ccncc1)c1ccc2c(c1)OCO2`: the Potency result is “inactive”.

`CSCCC(NC(=O)c1ccccc1)C(=O)N1CCN(Cc2ccc(Cl)cc2)CC1` (configuration not stated): the Potency is 10.3 µM (active). To `N#Cc1cccc(CN2CCC(=O)N([C@H](CO)c3ccccc3)CC2)c1` belongs “inactive”; to `COc1ccc(OC)c(CNC(=O)C2CCCN(c3nc4ccccc4o3)C2)c1` (configuration not stated), “inactive”. The value for `Cc1nc(-c2ccc([N+](=O)[O-])cc2)c(-c2ccccc2)o1` was “inactive”; that for `CC(C)c1ccc(NC(=O)COC(=O)c2ccc(CN3CCCC3=O)cc2)cc1` was “inactive”. `CC(=O)Nc1cccc(OCC(=O)/C=C2\N(C)c3ccccc3C2(C)C)c1`: the Potency is 7.31 µM (active).

Regarding `Cc1ccc(C(=O)OCC(=O)NC(=O)Cc2ccccc2)c(O)c1`, the Potency result is “inactive”. To `CC(O)CN(Cc1ccc(Cl)cc1)CC(C)O` (configuration not stated) belongs “inactive”; to `CCC(C)Sc1nnc(-c2c[nH]c3ccccc23)n1CCOC` (configuration not stated), “inactive”; to `N=c1c2c(-c3ccccc3)c(-c3ccccc3)oc2ncn1Cc1ccco1`, 20.6 µM (active). To `Cc1cc(=O)n2nc(N3CCCC3C(=O)NCCCN3CC(C)CC(C)C3)sc2n1` (configuration not stated) belongs “inactive”; to `CCOC(=O)CNC(=O)c1cc2c(=O)n3cccc(C)c3nc2s1`, “inactive”.

As to `CCC1=C(OC(=O)N(CC)CC)N2C(=O)OC(=NCC3CC3)[C@]2(C)[C@H]2C1=CC[C@H]1C(=O)N(CC(=O)OC)C(=O)[C@H]12`, the Potency entry is “inactive”. To `O=c1c2ccccc2nc2n1C1(CCCCC1)Cc1ccccc1-2` belongs 16.4 µM (active). Regarding `CCN(CCN(C)C)C(=O)c1ccc2nc(C)c(N(C)C(=O)CCc3ccccc3)n2c1`, the Potency result is “inactive”. The value for `C=CCNC(=S)NNc1ncnc2sc3c(c12)CC(C)(C)OC3` was 5.17 µM (active); that for `CSc1ccc(NC(=O)N2CC(C)OC(C)C2)cc1` (configuration not stated) was “inactive”. With `C/C(=N\NC(=O)c1cccc(N2CCCC2=O)c1)c1ccc(N)cc1`, the Potency entry is “inactive”. To `CC1(C(=O)NS(=O)(=O)c2cccc(OC(F)F)c2)CCN1C(=O)C1CC1` (configuration not stated) belongs “inactive”; to `CCOc1cc(/C=C(\C#N)c2nc(-c3cccs3)c(NC(C)=O)s2)ccc1O`, 3.66 µM (active). As to `CCC(C)(C(=O)NC1CCCCC1)N(C)C(=O)c1ccc2c(c1)OCO2` (configuration not stated), the Potency entry is “inactive”. As to `O=C(CCSc1ccccc1)N1CCN(c2ccccc2F)CC1`, the Potency entry is “inactive”.

Consider `O=S(=O)(NCc1cccnc1)c1ccc(Br)s1`, for which the Potency entry was “inactive”. For `CCCOc1ccc(NC(=O)C2CCCNC2=O)cc1` (configuration not stated), the Potency result is “inactive”.

In the case of `O=S(=O)(NC1CC1)c1ccc(Cl)cc1`, the Potency result is “inactive”. As for `O=C(COc1ccccc1)Nc1nonc1NC(=O)COc1ccccc1`, the Potency result is “inactive”. To `Cc1ccn2c(=O)nc(SCC(=O)NCc3ccc4c(c3)OCO4)nc2c1` belongs “inactive”; to `COc1cccc(-n2c(=S)[nH]c3c(oc4ccccc43)c2=O)c1`, “inactive”. For `CCCc1nc(SCC(=O)N2CCCC2)c2c(=O)n(C)c(=O)n(C)c2n1`, the Potency entry is “inactive”. Regarding `O=C(NC1CCCCC1)C1c2ccccc2C(=O)N1Cc1ccco1` (configuration not stated), the Potency result is “inactive”. To `CCCN(C/C=C\I)[C@@H]1CCc2cccc(O)c2C1` belongs 21.1 µM (active); to `CCOCCCN(C)C1CCN(C(=O)c2oc3ccccc3c2NC(=O)COc2cccc(C)c2)CC1`, “inactive”; to `COc1cccc(C(=O)NCC(=O)OCc2cc(=O)n3ccsc3n2)c1`, “inactive”.

Turning to `O=C(NC1CCc2ccccc21)C12CN(Cc3ccccc3)CC1C(c1cccc([N+](=O)[O-])c1)=NO2` (configuration not stated), the Potency entry is “inactive”.

With `Cc1occc1C(=O)Nc1nnc(-c2ccncc2)s1`, the Potency entry was “inactive”. The value for `COc1ccc(-n2cc(CNC3CCOCC3)c(-c3cccc(F)c3)n2)cc1` was 20.6 µM (active); that for `CCOC(=O)c1ccc2[nH]c(C)c(CN3CCN(C)CC3)c(=O)c2c1` was “inactive”; that for `COC(=O)c1ccc(CNC(=O)C2CCC(=O)N(Cc3cccc(F)c3)C2)cc1` (configuration not stated) was “inactive”. To `Cc1ccc(S(=O)(=O)NCC(=O)N2CCOCCOCCOCCOCC2)cc1` belongs “inactive”. Consider `C=CCn1c(CSc2nc3ccccc3s2)nnc1SCC(=O)NCc1ccco1`, for which the Potency result was “inactive”. To `COc1cccc(CNC(=O)c2n[nH]c3ccccc23)c1` belongs 16.4 µM (active); to `O=C(O)CN1C(=O)CC(Cc2ccccc2)C1=O` (configuration not stated), “inactive”; to `O=C(NCCCO)C(=O)Nc1c2c(nn1-c1ccccc1)CSC2`, “inactive”. The value for `Cc1ccnc(NC(=O)C2CCN(S(=O)(=O)c3c(C)c(C)cc(C)c3C)CC2)c1` was “inactive”; that for `Cc1cnc(C(=O)Oc2cccc(Cl)c2Cl)cn1` was “inactive”; that for `COC(=O)C1C(=O)CC(C)(O)C(C(=O)OC)C1c1ccc2c(c1)OCO2` (configuration not stated) was “inactive”. `CN(CCO)c1ccc(/C=N/Nc2nncc3ccccc23)cc1`: the Potency was 14.6 µM (active).

As for `CC(=O)Nc1ccc(-c2cn3cccnc3n2)cc1`, the Potency entry is “inactive”. The value for `COC(=O)C1CC2=C(CC(C)(C)CC2=O)N(c2ccccc2)C1=O` (configuration not stated) was “inactive”; that for `Cc1cccc(C(=O)Nc2nnc(S(=O)(=O)N3CCCCCC3)s2)c1` was “inactive”; that for `Cc1nc2sc(C)c(C)n2c(=O)c1S(=O)(=O)NCCc1ccc(Cl)cc1` was “inactive”. The value for `CCN(C(=O)Cn1cc(S(=O)(=O)N2CCN(c3ccccc3F)CC2)c2ccccc2c1=O)c1ccc(C)c(C)c1` was 10.3 µM (active); that for `CCc1ccc(N2CC(C(=O)NC3=NCCS3)CC2=O)cc1` (configuration not stated) was “inactive”; that for `CC(C)c1ccc(Cc2nnc(NCCCO)[nH]c2=O)cc1` was “inactive”. The value for `CO[C@H]1O[C@@H]2O[C@@]3(C)CC[C@@H]4[C@@H](C)CC[C@@H]([C@H]1C)[C@@]24OO3` was 0.891 µM (active). Consider `COc1ccc(CCN(C)CCN2C(=O)c3ccccc3C2=O)cc1OC`, for which the Potency entry was “inactive”. The value for `NC(=O)c1oc2ccccc2c1NC(=O)Cc1ccccc1` was “inactive”; that for `COc1ccc(C2OCC3(CO2)SC(=O)NC3=O)cc1OC` (configuration not stated) was “inactive”; that for `CCCN(CC(=O)Nc1ccccc1C)C(=O)c1ccc2[nH]c3c(c2c1)CC(C)CC3` (configuration not stated) was 20.6 µM (active).

In the case of `CCCSc1nc2[nH]ncc2c(=O)[nH]1`, the Potency result was “inactive”. The value for `CCOC(=O)Cn1c(N)c(C(=O)OC)sc1=S` was “inactive”; that for `Cc1ccc(S(=O)(=O)NCCC(c2ccccc2)c2ccccc2)cc1C(=O)O` was “inactive”. Turning to `CSc1ccc(CCNC(=O)c2cnn(-c3ccccc3)c2-n2cccc2)cc1`, the Potency was 14.6 µM (active).

For `COc1cc(-n2c(C)nc3cc(C(=O)NCc4ccco4)ccc32)cc(OC)c1OC`, the Potency entry is “inactive”. The value for `O=C(CCCOc1ccccc1)NCc1ccco1` was “inactive”. To `O=C(CCc1ccccc1Cl)Nc1ccc(S(=O)(=O)Nc2nccs2)cc1` belongs “inactive”; to `COC(=O)C(C)n1cnc2c(nnn2-c2ccc(F)cc2)c1=O` (configuration not stated), “inactive”. On to `O=C1CC(Cc2ccc(Cl)cc2)C(=O)N1c1cc(Cl)ccn1` (configuration not stated), for which the Potency result was “inactive”. The value for `CC(NC(=O)c1ccccc1C(=O)O)c1ccc(-n2ccnc2)cc1` (configuration not stated) was “inactive”; that for `CCCN(CCC)S(=O)(=O)c1cc2c(cc1Br)CCN2C(=O)CC` was 5.8 µM (active); that for `CC(=O)NCCc1ccc(S(=O)(=O)N(C)C2CCS(=O)(=O)C2)cc1` (configuration not stated) was “inactive”. To `CCC(C(=O)Nc1cccc(-c2nc3cccnc3s2)c1C)c1ccccc1` (configuration not stated) belongs 20.6 µM (active). To `Cc1ccc(Cn2c(=O)n(-c3ccc(C)cc3)c(=O)c3c2c2cc(C)ccc2n3C)cc1` belongs “inactive”; to `O=C(NNC(=O)c1cc(-c2ccccc2Cl)nc2ccccc12)c1csc(N2CCOCC2)n1`, “inactive”. Consider `Cc1[nH]c2ccccc2c1C(=O)CN1CC(C)CC(C)C1` (configuration not stated), for which the Potency is 8.2 µM (active). To `CC(C)C(=O)NC(=S)Nc1ccccc1F` belongs “inactive”. On to `CCO/C([O-])=N/c1c[n+](N2CCOCC2)no1`, for which the Potency entry was “inactive”. The value for `COc1cccc(CNCCSc2nnnn2C)c1OCc1ccccc1Cl` was 20.6 µM (active). On to `CC(=O)NC(CC(=O)Nc1nc(-c2ccccc2)c(C(C)=O)s1)c1ccccc1` (configuration not stated), for which the Potency result is “inactive”. The value for `CN(CC(=O)NCc1ccc2c(c1)OCO2)CC(=O)Nc1ccc(F)c(F)c1F` was “inactive”; that for `CC(C)(C)c1ccc(/C=C2\Oc3c(ccc(O)c3CN3CCN(CCO)CC3)C2=O)cc1` was “inactive”; that for `O=C(O)CCN1C(=O)CC2(CCCCC2)C1=O` was “inactive”. To `COc1ccc(NC(=O)CN(C)C(=O)c2ccc(NC3CC3)c([N+](=O)[O-])c2)cc1` belongs “inactive”. The value for `CN1C(=O)/C(=N/OC(=O)c2ccccc2Br)c2ccccc21` was “inactive”; that for `CN1CCN(c2ncc3c(n2)CC(c2ccccc2F)CC3=O)CC1` (configuration not stated) was 18.4 µM (active); that for `CCN([C@H](CO)C(C)C)S(=O)(=O)c1ccccc1Br` was “inactive”. On to `CCCCn1c(N)c(N(CC)C(=O)/C=C/c2ccco2)c(=O)[nH]c1=O`, for which the Potency result is “inactive”.
